# In PubChem BioAssay (NCATS):
# Values joined by “and” are separate entries in the source; they are usually repeats but may differ in a detail not shown here. Equal values may be shown once. Results filed as inconclusive are left out. Active and inactive are the calls of the source. Unless noted, the call rests on the fitted dose curve.
# Target: Cytochrome P450 1A2 (Homo sapiens) (UniProt P05177)
# Assay: p450-cyp1a2 (AID 410); further: potency means the concentration at half of the fitted maximal effect;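 on activity change, negative = inhibition: -100% = full effect of reference inhibitor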
# Details: recombinant CYP1A2, luciferin-ME demethylation, luminescence; series mostly up to 57 µM; activity change, negative = inhibition: at the top concentration
# Outline: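 Inhibition was calculated relative to 57 uM furafylline (full inhibition). The reaction used human CYP1A2 at 20nM with Luciferin-ME at its Km, 100uM, driven by an NADPH-regenerating system for 60 min at room temperature.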
# Cytochrome P450 1A2 (Homo sapiens), sequence (P05177 whole entry, looked up): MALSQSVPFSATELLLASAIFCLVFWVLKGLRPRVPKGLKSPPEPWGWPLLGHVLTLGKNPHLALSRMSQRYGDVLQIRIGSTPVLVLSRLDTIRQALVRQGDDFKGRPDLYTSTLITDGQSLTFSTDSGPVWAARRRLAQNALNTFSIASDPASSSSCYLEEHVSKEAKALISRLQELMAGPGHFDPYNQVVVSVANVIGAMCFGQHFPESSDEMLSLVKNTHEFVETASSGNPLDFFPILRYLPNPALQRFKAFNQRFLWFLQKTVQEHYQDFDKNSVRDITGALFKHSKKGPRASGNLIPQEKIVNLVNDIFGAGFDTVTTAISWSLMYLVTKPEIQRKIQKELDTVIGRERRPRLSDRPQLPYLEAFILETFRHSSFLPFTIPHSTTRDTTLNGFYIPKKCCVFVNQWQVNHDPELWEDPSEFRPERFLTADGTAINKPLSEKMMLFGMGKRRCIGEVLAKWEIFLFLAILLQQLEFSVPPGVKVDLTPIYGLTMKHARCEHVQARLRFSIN
Compound,"activity change, negative = inhibition",Potency
COc1ccc(C(=O)N2CCC3(CCN(Cc4cc(C(F)(F)F)cc(C(F)(F)F)c4)CC3)CC2)cc1,-5.7% (inactive),–
COc1ccc(CNc2ccnc(-c3cccc(C#N)c3)n2)c(OC)c1,–,2.51 µM (active)
O=c1c(-c2cc(F)cc(F)c2)nc2cnc(N3CCOCC3)nc2n1-c1ccccc1,–,5.01 µM (active)
c1ccc(CNc2ccnc(-c3ccc4c(c3)OCO4)n2)cc1,–,0.398 µM (active)
COc1ccc(C(=O)N2CCC[C@@]3(CCN(Cc4cc(C(F)(F)F)cc(C(F)(F)F)c4)C3)C2)cc1,2.1% (inactive),–
COc1ccc(CNc2nc(-c3ccc4c(c3)OCO4)nc3ccccc23)c(OC)c1,–,3.98 µM (active)
COc1ccc(-n2c(=O)c(-c3cccs3)nc3cnc(Nc4cccc(OC)c4)nc32)cc1,-19.5% (inactive),–
COc1cccc(Cn2c(=O)c(-c3ccc(Cl)cc3)nc3cnc(OC)nc32)c1,–,3.98 µM (active)
COc1ccccc1CNc1nc(-c2cccnc2)nc2ccccc12,–,1 µM (active)
c1ccc(CNc2nc(-c3ccc4c(c3)OCO4)nc3ccccc23)cc1,–,0.501 µM (active)
CN(C)c1ncnc2ccc(-c3ccccc3C(F)(F)F)cc12,–,0.631 µM (active)
CN(C)c1ncc2nc(-c3cccs3)c(=O)n(-c3ccccc3)c2n1,–,31.6 µM (active)
COc1cccc(Cn2c(=O)c(-c3cccs3)nc3cnc(Nc4cccc(OC)c4)nc32)c1,–,2.51 µM (active)
O=C(c1csnn1)N1CCC2(CC1)CN(c1cccc(-c3ccccc3)c1)C2,–,12.6 µM (active)
COc1ccc(C(=O)N2CCC3(CCCN(Cc4cc(C(F)(F)F)cc(C(F)(F)F)c4)C3)CC2)cc1,11.6% (inactive),–
O=c1c(-c2ccc(F)cc2)nc2cnc(Nc3ccccc3)nc2n1Cc1cccs1,–,2 µM (active)
COc1cccc(-c2nccc(NCc3cccs3)n2)c1,–,0.2 µM (active)
Cc1c(CC(C)(C)C(=O)O)n(Cc2ccc(Cl)cc2)c2ccc(F)cc12,–,12.6 µM (active) and 15.8 µM (active)
Cc1noc(C)c1-c1nc(Nc2ccc(F)cc2)c2ccccc2n1,–,0.251 µM (active)
Cc1nc2cnc(N(C)C)nc2n(-c2ccccc2)c1=O,–,2 µM (active)
COc1cccc(Nc2ncc3nc(-c4ccccc4)c(=O)n(C)c3n2)c1,–,3.16 µM (active)
CCNc1ncc2nc(-c3ccccc3)c(=O)n(C)c2n1,–,0.398 µM (active)
COc1ccc(-c2nc3cnc(Nc4cccc(OC)c4)nc3n(Cc3cccs3)c2=O)cc1,-12.7% (inactive),–
O=c1c(-c2ccccc2)nc2cncnc2n1-c1ccccc1,–,5.01 µM (active)
c1csc(CNc2ccnc(-c3ccc4c(c3)OCO4)n2)c1,–,0.316 µM (active)
COc1c(O)cc2oc3cc(O)c(CC=C(C)C)c(O)c3c(=O)c2c1CC=C(C)C,–,31.6 µM (active)
COc1ccc(-c2nc3cnc(Nc4ccccc4)nc3n(CCC#N)c2=O)cc1,–,0.501 µM (active)
COC(=O)C1=C(C)NC(C)=C(C(=O)OCCSc2ccccc2)[C@@H]1C,–,0.794 µM (active)
Cn1c(=O)c(-c2ccccc2)nc2cnc(Nc3ccccc3)nc21,–,15.8 µM (active)

# System: not listed separately
# Assay: NFAT Signaling Pathway (AID 444; active means well fitted curve in either direction with a large enough effect, not every such curve was filed as active;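 further: carbachol stimulus at about its EC50 of 1 µM final; on the % scale 0 is the no-effect control and ±100 the full control effect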)
# Details: Jurkat NFAT-bla M1, carbachol, beta-lactamase ratio, 5 h; at 7.69 µM (top of the series) unless noted
# Outline: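 Read-out: CCF4 FRET ratio (460 nm/530 nm) after 1 h RT dye loading, used for %activity and AC50 from titration series. Cells: Jurkat NFAT-β-lactamase/M1 line, treated with compound plus 1 uM carbachol for 5 h, 37 °C.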
row,Compound,"activity change, negative = inhibition"
1,COc1ccc(C(=O)N2CCC3(CCN(Cc4cc(C(F)(F)F)cc(C(F)(F)F)c4)CC3)CC2)cc1,19.2% (inactive)
2,c1ccc(CNc2ccnc(-c3ccc4c(c3)OCO4)n2)cc1,15.5% (inactive)
3,COc1cccc(-c2nc(NCc3ccc(OC)cc3OC)c3ccccc3n2)c1,-23.1% (inactive)
4,COc1ccc(C(=O)N2CCC[C@@]3(CCN(Cc4cc(C(F)(F)F)cc(C(F)(F)F)c4)C3)C2)cc1,-5.26% (inactive)
5,COc1cccc(Cn2c(=O)c(-c3ccc(Cl)cc3)nc3cnc(OC)nc32)c1,8.55% (inactive)
6,COc1ccccc1CNc1nc(-c2cccnc2)nc2ccccc12,-5.69% (inactive)
7,c1ccc(CNc2nc(-c3ccc4c(c3)OCO4)nc3ccccc23)cc1,-23.9% (inactive)
8,CN(C)c1ncc2nc(-c3cccs3)c(=O)n(C3CC3)c2n1,19.8% (inactive)
9,CN(C)c1ncnc2ccc(-c3ccccc3C(F)(F)F)cc12,20.6% (inactive)
10,CN(C)c1ncc2nc(-c3cccs3)c(=O)n(-c3ccccc3)c2n1,6.03% (inactive)
11,O=C(c1csnn1)N1CCC2(CC1)CN(c1cccc(-c3ccccc3)c1)C2,-11.3% (inactive)
12,COc1ccc(C(=O)N2CCC3(CCCN(Cc4cc(C(F)(F)F)cc(C(F)(F)F)c4)C3)CC2)cc1,-13.8% (inactive)
13,COc1cccc(-c2nccc(NCc3cccs3)n2)c1,15.4% (inactive)
14,Cc1noc(C)c1-c1nc(Nc2ccc(F)cc2)c2ccccc2n1,11.3% (inactive)
15,Cc1nc2cnc(N(C)C)nc2n(-c2ccccc2)c1=O,9.3% (inactive)
16,COc1cccc(Nc2ncc3nc(-c4ccccc4)c(=O)n(C)c3n2)c1,-6.92% (inactive)
17,Cn1cc(-c2nc3cnc(N4CCOCC4)nc3n(CCC#N)c2=O)c2ccccc21,-7.6% (inactive)
18,CCNc1ncc2nc(-c3ccccc3)c(=O)n(C)c2n1,-7.59% (inactive)
19,COCCn1c(=O)c(-c2cccs2)nc2cnc(N3CCOCC3)nc21,2.93% (inactive)
20,O=c1c(-c2ccccc2)nc2cncnc2n1-c1ccccc1,2.09% (inactive)
21,c1csc(CNc2ccnc(-c3ccc4c(c3)OCO4)n2)c1,11.2% (inactive)
22,O=c1c(-c2cccs2)nc2cnc(N3CCOCC3)nc2n1CCc1ccccc1,19.8% (inactive)
23,COc1ccccc1-c1ccc2ncnc(N(C)Cc3ccco3)c2c1,-26.4% (inactive)
24,Cn1c(=O)c(-c2ccccc2)nc2cnc(Nc3ccccc3)nc21,-7.03% (inactive)
